# “And” between values parts separate entries of the source, which are not always exact repeats. Identical values can stand only once. Records with an inconclusive call do not appear. Values without a mark were called inactive. The source made the active and inactive calls. Calls follow the shape of the dose curve; as a rule, active = well fitted curve in the direction sought with a large enough effect; inconclusive = small, poorly fitted or top-dose-only effect, or another doubt; inactive = no such curve, though single readings can be large; an effect the other way counts as inactive or inconclusive.
# Legend:
# [1] = tested on: Tov112D; assay: Primary qHTS to identify gynecologic anti-cancer compounds using libraries of approved drugs and bioactive compounds (AID 1345084); conditions: Gynecologic cancer cell panel viability, ATPlite luminescence, 48 h; series mostly up to 57.5 µM; also: nearly all actives have a fitted effect of over 55% in size
# Procedure, shortened: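 Five-concentration response, 48 h; readout is ATP-driven luciferase luminescence.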
# [2] = Drug repurposing screens with cells derived from glioblastoma tumor samples (AID 1345199); conditions: GBM patient neurospheres viability, ATP luminescence, 48 h; also: nearly all actives have a fitted effect of over 40% in size
# Procedure, shortened: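 Primary testing used CD133+ neurospheres from four GBM patients, seven concentrations, 48 h exposure and ATP-based viability; confirmation added three slower-growing patient lines.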
# [3] = at 45.9 µM (top of the series), tumour line B
# [4] = at 45.9 µM (top of the series), tumour line D
# [5] = at 46.1 µM (top of the series), tumour line C
# [6] = at 46 µM (top of the series), tumour line A
# [7] = at 20 µM (top of the series), tumour line C
# [8] = at 21.2 µM (top of the series), tumour line B
# % is scaled to controls: 0 for no effect and ±100 for the full control effect; potency is read from the fitted curve at half-maximal effect.
structure (smiles),measurement,setting,value
CC[C@]1(O)C[C@@H]2CN(CCc3c([nH]c4ccccc34)[C@@](C(=O)OC)(c3cc4c(cc3OC)N(C)[C@H]3[C@@](O)(C(=O)OC)[C@H](OC(C)=O)[C@]5(CC)C=CCN6CC[C@]43[C@@H]65)C2)C1,Potency,[1],158 nM (active) and 316 nM (active)
CN(C)Cc1ccc(-c2nc3cccc4c3n2CCNC4=O)cc1,Potency,[1],inactive
COc1ccc2cccc(CCNC(C)=O)c2c1,Potency,[1],inactive
Cc1ccc(Nc2cc(-c3cccc(N4C(=O)c5ccccc5C4=O)c3)ncn2)cc1NS(C)(=O)=O,Potency,[1],inactive
Cc1cccc(C)c1OCC(C)N (configuration not stated),Potency,[1],inactive
same,"activity, negative = cell killing",[2]; [3],-9.46%
same,"activity, negative = cell killing",[2]; [4],4.9%
same,"activity, negative = cell killing",[2]; [5],3.32%
CCN1CCC[C@H]1CNC(=O)c1cc(S(N)(=O)=O)ccc1OC,Potency,[1],inactive
same,"activity, negative = cell killing",[2]; [3],0.712%
same,"activity, negative = cell killing",[2]; [4],-10.3%
same,"activity, negative = cell killing",[2]; [6],-29.7%
same,"activity, negative = cell killing",[2]; [5],1.29%
CS(=O)(=O)N(Cc1ccco1)CC(O)Cn1c2ccccc2c2ccccc21 (configuration not stated),Potency,[1],inactive
CN1CCN(CCOc2cc(OC3CCOCC3)c3c(Nc4c(Cl)ccc5c4OCO5)ncnc3c2)CC1,Potency,[1],inactive
CC(=O)Oc1cc2c(s1)CCN(C(C(=O)C1CC1)c1ccccc1F)C2 (configuration not stated),Potency,[1],inactive
same,"activity, negative = cell killing",[2]; [3],4.77%
same,"activity, negative = cell killing",[2]; [4],-7.3%
same,"activity, negative = cell killing",[2]; [6],-27.4%
O=C(NCCN1CCOCC1)c1ccc(Cl)cc1,Potency,[1],inactive
same,"activity, negative = cell killing",[2]; [3],-9.41% and -9.63%
same,"activity, negative = cell killing",[2]; [4],-2.14% and -10.5%
same,"activity, negative = cell killing",[2]; [5],-17.8% and -11.9%
Cc1c(NC(=O)c2ccc(C(C)(C)C)cc2)cccc1-c1cn(C)c(=O)c(Nc2ccc(C(=O)N3CCOCC3)cc2)n1,Potency,[1],inactive
CC(C)(C)OC(=O)N[C@H]1CCCCCC=C[C@@H]2C[C@@]2(C(=O)NS(=O)(=O)C2CC2)NC(=O)[C@@H]2C[C@@H](OC(=O)N3Cc4cccc(F)c4C3)CN2C1=O,Potency,[1],inactive
Clc1ccc(Cn2c(CN3CCCC3)nc3ccccc32)cc1,Potency,[1],inactive
same,"activity, negative = cell killing",[2]; [7],-7.94%
same,"activity, negative = cell killing",[2]; [8],-28.4%
same,Potency,[2]; tumour line A,2.51 µM (active)
NCCS,Potency,[1],inactive
same,"activity, negative = cell killing",[2]; [3],-3.94% and -12.1%
same,"activity, negative = cell killing",[2]; [4],-6.82% and -13.2%
same,"activity, negative = cell killing",[2]; [6],-8.15% and -11.3%
same,"activity, negative = cell killing",[2]; [5],-12.7% and -9.68%
COc1cc2ncnc(-n3nc(-c4ccccn4)nc3N)c2cc1OC,Potency,[1],inactive
C[N+](C)(C)CC(=O)O,Potency,[1],inactive
OC[C@@H](O)[C@H](O)[C@H](O)[C@@H](O)CO,Potency,[1],inactive
same,"activity, negative = cell killing",[2]; [3],0.357% and -12%
same,"activity, negative = cell killing",[2]; [4],-2.85% and -9.13%
same,"activity, negative = cell killing",[2]; [6],-13.7% and -24.1%
same,"activity, negative = cell killing",[2]; [5],-4.39% and -14.9%
O=C(NC1CCOCC1)c1ccc(-c2cc(-c3cn[nH]c3-c3ccccn3)ccn2)cc1,Potency,[1],inactive
O=C(O)CCc1nc(-c2ccccc2)c(-c2ccccc2)o1,Potency,[1],inactive
same,"activity, negative = cell killing",[2]; [3],-13%
same,"activity, negative = cell killing",[2]; [4],3.1%
same,"activity, negative = cell killing",[2]; [5],-11.6%
COC(=O)[C@@H]1[C@H]2C[C@H]3c4[nH]c5ccccc5c4CCN3C[C@@H]2CC[C@@H]1O,Potency,[1],inactive
same,"activity, negative = cell killing",[2]; [3],3.23%
same,"activity, negative = cell killing",[2]; [4],3.82%
same,"activity, negative = cell killing",[2]; [5],-7.31%
CNC(=O)c1ccc2cc(C3(O)CCn4cncc43)ccc2c1 (configuration not stated),Potency,[1],inactive
CCN(CC)CCOC(=O)c1ccc(N)cc1,Potency,[1],inactive
same,"activity, negative = cell killing",[2]; [7],5.7%
same,"activity, negative = cell killing",[2]; [8],-3.94%
same,"activity, negative = cell killing","[2]; at 21.2 µM (top of the series), tumour line D",2%
same,"activity, negative = cell killing","[2]; at 21.3 µM (top of the series), tumour line A",-17.4%
O=C1NCC2(CCN(CCc3ccccc3)CC2)O1,Potency,[1],inactive
same,"activity, negative = cell killing",[2]; [3],-4.5%
same,"activity, negative = cell killing",[2]; [4],-9.33%
same,"activity, negative = cell killing",[2]; [5],-12.7%
NC(=O)c1ccc2nc(-c3ccc(Oc4ccc(Cl)cc4)cc3)[nH]c2c1,Potency,[1],inactive
NC(=O)c1cnc(-c2ccc(C3(N)CCC3)cc2)c(-c2ccccc2)c1,Potency,[1],inactive
COc1cc2ncnc(Nc3ccc(F)c(Cl)c3)c2cc1OCCCN1CCOCC1,Potency,[1],inactive
same,"activity, negative = cell killing",[2]; [5],-12.4%
same,Potency,[2]; tumour line A,5.62 µM (active)
same,Potency,[2]; tumour line B,17.8 µM (active)
same,Potency,[2]; tumour line D,8.91 µM (active)
CN1C[C@H]2c3ccccc3Oc3ccc(Cl)cc3[C@@H]2C1,Potency,[1],inactive
same,"activity, negative = cell killing",[2]; [3],-17.5%
same,Potency,[2]; tumour line A,10 µM (active)
CN(C)c1cc(NC(=O)CNC(C)(C)C)c(O)c2c1C[C@@H]1C[C@H]3[C@H](N(C)C)C(=O)C(C(N)=O)=C(O)[C@@]3(O)C(=O)C1=C2O,Potency,[1],inactive
same,"activity, negative = cell killing",[2]; [3],8.46%
same,"activity, negative = cell killing",[2]; [4],6.87%
same,"activity, negative = cell killing",[2]; [6],-27.8%
same,"activity, negative = cell killing",[2]; [5],0.651%
COc1ccccc1N1CCN(CCCNc2cc(=O)n(C)c(=O)n2C)CC1,Potency,[1],inactive
same,"activity, negative = cell killing",[2]; [3],-12.1% and -4.13%
same,"activity, negative = cell killing",[2]; [4],1.29% and -19.7%
same,"activity, negative = cell killing",[2]; [6],-30.8%
same,"activity, negative = cell killing",[2]; [5],-17.7% and -6.4%
CCCCC1C(=O)N(c2ccccc2)N(c2ccccc2)C1=O,Potency,[1],inactive
same,"activity, negative = cell killing",[2]; [3],-14.3% and -18.7%
same,"activity, negative = cell killing",[2]; [4],-13.1% and -6.92%
same,"activity, negative = cell killing",[2]; [5],4.16% and -25.1%
N#C[C@H]1C[C@H]2C[C@@H]2N1C(=O)[C@@H](N)C12CC3CC(CC(O)(C3)C1)C2,"activity, negative = cell killing",[2]; [3],-2.78%
same,"activity, negative = cell killing",[2]; [4],-16.4%
same,"activity, negative = cell killing",[2]; [6],-21.1%
same,"activity, negative = cell killing",[2]; [5],4.9%
Cc1cnc(C(=O)O)c[n+]1[O-],"activity, negative = cell killing",[2]; [3],-12.7% and -17.2% and -5.56%
same,"activity, negative = cell killing",[2]; [4],-2.04% and 1.27% and -4.74%
same,"activity, negative = cell killing",[2]; [6],-14.3% and -47.1%
same,"activity, negative = cell killing",[2]; [5],-29.9% and -17.2% and -16.5%

# From PubChem BioAssay (NCATS)
